# Results taken from PubChem BioAssay.
# System: Chordin-like protein 2 (CHRDL2)
# Assay: CHRDL2 small-molecule binders, primary screen, biochemical, small-molecule microarray, 635 nm fluorescence (AID 1126);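 note: printed compound slides probed with Chrdl2 protein at 4 µg/mL for 1 h at 4 C; score merges 667 nm emission intensity with signal to noise over three replicate slides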
# Conditions: small-molecule microarray binding, fluorescence 635 nm; higher = more signal
row,Compound,composite z-score
1,CO[C@H]1O[C@H](CO)[C@@H](OC(=O)Nc2ccc(Oc3ccccc3)cc2)[C@H](OC(=O)Nc2ccccc2)[C@H]1OC(=O)Nc1ccccc1,-0.0078
2,O=C(CS)NCCCCCCNC(=O)[C@H]1C[C@H]2C(=O)NCC(=O)N2[C@H]1c1ccc(O)cc1,0.129
3,COCCOC(=O)N1C(=O)[C@@]2(c3cc(C#CCCO)ccc31)[C@H](c1ccc(O)cc1)N1[C@H](c3ccccc3)[C@H](c3ccccc3)OC(=O)[C@H]1[C@@H]2C(N)=O,-0.552
4,CC(C)(C)N1CC=CC23O[C@@H]4/C=C\CCCOC(=O)C4[C@H]2C(=O)N(CCO)[C@@H]3C1=O (some centres undefined),-0.0702

# Biological target: Concanavalin-A (Canavalia ensiformis) (UniProt P02866)
# Assay: ConA small-molecule binders, primary screen, artefact control for SMM control protein annotation, biochemical, small-molecule microarray, Alexa647 label, 635 nm (AID 1127);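 note: z combines 667 nm emission intensity with signal-to-noise across three replicate slides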
# Conditions: ConA-A647 binding fluorescence, higher = more signal
# Sequence of Concanavalin-A (Canavalia ensiformis) (P02866 whole entry, looked up): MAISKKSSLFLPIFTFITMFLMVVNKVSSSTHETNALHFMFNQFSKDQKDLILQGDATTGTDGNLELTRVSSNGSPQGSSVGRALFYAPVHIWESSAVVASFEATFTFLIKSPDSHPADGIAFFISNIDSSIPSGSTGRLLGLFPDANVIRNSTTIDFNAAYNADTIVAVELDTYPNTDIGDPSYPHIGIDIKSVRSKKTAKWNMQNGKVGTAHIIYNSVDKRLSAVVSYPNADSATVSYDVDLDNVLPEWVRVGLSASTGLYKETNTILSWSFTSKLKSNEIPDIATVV
row,Compound,composite z-score
1,COc1cc(CO)ccc1OC(C)=O,0.687
2,COc1ccc(C#Cc2ccc3c(c2)[C@]2(C(=O)N3)[C@H](c3ccc(O)cc3)N3[C@H](c4ccccc4)[C@H](c4ccccc4)OC(=O)[C@H]3[C@@H]2C(=O)N2CCCCCCC2)cc1,1.14
3,CN1C=C(C(=O)OCCS(C)(=O)=O)C(C(=O)OCCS(C)(=O)=O)=CC(CCCO)=CC1C1CC1 (centres undefined),0.183
4,COCCOC(=O)N1C(=O)[C@@]2(c3cc(C#CCC(C(=O)OC)C(=O)OC)ccc31)[C@H](c1ccc(O)cc1)N1[C@H](c3ccccc3)[C@H](c3ccccc3)OC(=O)[C@H]1[C@@H]2C(N)=O,0.859
5,COc1ccc(NN2C(C(O)c3ccc(OC)c(OCc4ccccc4)c3)C=CC3C(=O)N(C4CCCCC4)C(=O)C32)cc1 (centres undefined),1.11
6,CC(C)N1CC=CC23O[C@@H]4C=CCOC(=O)[C@@H]4[C@H]2C(=O)N(CCO)[C@@H]3C1=O (some centres undefined),-0.329
7,O=C1c2ccccc2[C@@]2(Cc3ccccc3N(Cc3ccccc3)C2=O)[C@H](c2ccc(CO)cc2)N1C1CCCCC1,1.01
8,CO[C@H]1O[C@H](CO)[C@@H](OC(=O)Nc2ccc3c(c2)OCO3)[C@H](OC(=O)Nc2ccccc2)[C@H]1OC(=O)Nc1ccccc1,0.143
9,CC(C)C[C@@H]1NC(=O)[C@@H]2C[C@H](C(=O)NCCCCCC[N+](C)(C)C)[C@H](c3ccc(O)cc3)N2C1=O,0.989
10,N#Cc1ccc(NN2C(C(O)C3CCCCC3)C=CC3C(=O)N(c4ccccc4)C(=O)C32)cc1 (centres undefined),1.21
11,O=c1oc(-c2ccccc2)nc2cc(Br)ccc12,0.666
12,COC(=O)[C@@]1(Cc2ccc(OC)cc2)[C@H]2c3cc(C(=O)N(C)C)n(Cc4c(OC)[nH]cc(C)c4=O)c3C[C@H]2CN1C(=O)c1ccccc1,-0.172
13,CC(C)NC(=O)[C@@H]1c2ccccc2C(=O)N(Cc2ccccc2)[C@H]1c1ccc(CO)cc1,-0.717
14,O=C1C=CC(=O)[C@@H]2CC(COc3ccccc3)=C3[C@@H](CCc4ccccc4)OB(O)C[C@@H]3[C@H]12,0.238
15,C=CCC(OC(C)=O)[C@@H]1[C@@H](N(Cc2cccc3ccccc23)C(=O)c2cccc3ccccc23)c2cc(OCCCO)ccc2N1C(=O)c1ccc2ccccc2n1 (some centres undefined),-0.0505
16,O=C1[C@]2(CO)C=C(Br)[C@@H](C[C@@H]2c2ccccc2)[C@@]12CO2,0.195
17,COCC1=C2[C@@H](CCc3ccccc3)OB(O)C[C@@H]2[C@@H]2C(=O)N(Cc3ccccc3)C(=O)[C@@H]2C1,-0.777
18,CCOC(=O)C1=CC[C@@H](c2ccccc2)N(S(=O)(=O)c2ccc(C)cc2)[C@H]1C(=O)OCC,-0.515
19,Cc1ccccc1C(O)C1C=CC2C(=O)N(C)C(=O)C2N1Nc1ccccc1 (centres undefined),1.15
20,C=CCC(OC(C)=O)[C@@H]1[C@@H](N(Cc2ccc(-c3ccccc3)cc2)C(=O)Cc2ccc(OC)cc2)c2cc(OCCCO)ccc2N1C(=O)c1ccc2ccccc2n1 (some centres undefined),0.177
21,CCN(CC)c1ccc(N2CC=CC34O[C@@H]5C=CCCOC(=O)C5[C@H]3C(=O)N(CCCCCO)[C@@H]4C2=O)cc1 (some centres undefined),-0.459
22,C[C@]1(C(=O)NCc2ccccc2)c2ccccc2C(=O)N(Cc2ccc(OC(F)(F)F)cc2)[C@H]1c1ccc(CO)cc1,0.592
23,CC(=O)Nc1cc(Br)ccc1C(=O)O,0.984
24,COC(=O)C[C@H]1O[C@]2(C(=O)N(Cc3ccccc3)c3ccc(NC(C)=O)cc32)[C@@H](C)[C@@H]1[Si](C)(C)c1ccc(OC)cc1,0.355
25,COCCOC(=O)N1C(=O)[C@@]2(c3cc(C#CCC(C(=O)OC)C(=O)OC)ccc31)[C@H](C(=O)N1CCN(c3ncccn3)CC1)[C@H]1C(=O)O[C@H](c3ccccc3)[C@H](c3ccccc3)N1[C@@H]2c1ccc(OCCO)cc1,1.09
